Measured values as given in PubChem BioAssay AID624308 (National Center for Advancing Translational Sciences (NCATS), 2012).
Inconclusive results are not listed. A number with no mark means an inactive call. Activity calls are given as the source filed them. Calls come from the whole dose curve; as a rule, active = well fitted inhibition curve with a large enough effect; inconclusive = small, poorly fitted or top-dose-only effect; inactive = flat fitted curve, though single readings scatter.

What follows are compounds tested against Peptidyl-prolyl cis-trans isomerase NIMA-interacting 1 (Homo sapiens) (UniProt Q13526) (assay: qHTS Assay to Find Inhibitors of Pin1: Hit Validation). Conditions: Pin1 FP peptide displacement, HiFluor488 probe; series mostly up to 57.5 µM; activity, negative = inhibition: at the top concentration.
Peptidyl-prolyl cis-trans isomerase NIMA-interacting 1 (Homo sapiens), sequence (Q13526 whole entry, looked up, the tested form may be a part): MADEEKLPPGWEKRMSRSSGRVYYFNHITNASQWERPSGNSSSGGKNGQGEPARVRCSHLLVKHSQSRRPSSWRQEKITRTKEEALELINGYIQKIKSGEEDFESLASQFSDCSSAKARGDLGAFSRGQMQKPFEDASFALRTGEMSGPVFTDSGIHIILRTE
Description: The unique chemical properties of Pro allow for the adoption of two completely distinct amide bond conformations (cis and trans). Peptidyl-prolyl cis/trans isomerases (PPIases) are evolutionary conserved enzymes that catalyze cis/trans isomerization of peptidyl-prolyl peptide bonds. Distinct from all other PPIases such as cyclophilins and FK506-binding proteins (FKBPs), Pin1 binds a subset of phos.Ser/Thr-Pro-containing proteins using its protein-targeting WW domain and isomerizes only specific phos.Ser/Thr-Pro bonds, which cannot be effectively catalyzed by other known PPIases. Pin1-catalyzed conformational regulation can control a spectrum of activities of many key regulators in diverse cellular processes such as cell growth, genotoxic and other stress responses, immune response, germ cell development, neuronal differentiation and survival. Pin1 has emerged as a novel molecular timer that modulates its multiple targets at various steps of a given cellular process to synergistically control the amplitude and duration of a cellular response or process. Importantly, Pin1 is tightly regulated by multiple levels and its deregulation has an important role in a growing number of pathological conditions, including cancer, Alzheimer's disease, aging, asthma and microbial infection, providing a potentially new therapeutic option. The goal of this screen is to find small-molecule inhibitors of Pin1 using a fluorescence polarization competition assay. A HiFluor-488-labeled peptide binds to the active site of Pin1 and can be displaced by compounds. Compounds were screened as a concentration-titration series that ranged from 57 uM to 0.7 nM. This is the hit validation to test the hits identified in the primary screen. NIH Molecular Libraries Probe Production Network [MLPCN] NIH Chemical Genomics Center [NCGC] MLPCN Grant: R03 DA031663 PI Name: Dr. Kun Ping Lu, Beth Israel Deaconess Medical Center
Pin1 (0.6 uM) was dispensed into black, solid 1536-well plates at 2 uL/well in 10 mM HEPES (pH 7.5), 10 mM NaCl, 0.01% Tween20, 1 mM DTT, and 1% glycerol. Then, 23 nL of compounds or DMSO were delivered to each well using a pin tool. Two uL of Pin1-1b-HiFluor488 peptide (10 mM HEPES (pH 7.5), 10 mM NaCl, 0.01% Tween20, 1 mM DTT, and 1% glycerol, 0.02 uM Pin1-1b-HiFluor488) was then dispensed, and plates were incubated at room temperature for 10 min. The plates were measured on a ViewLux plate reader for fluorescence polarization signal using a 480/20 nM nm excitation filter and 540/25 nM nm S and P emission filters with a 20 second exposure. The %Activity was determined from the corrected fluorescence polarization values. Unlabeled Pin1-1c peptide was used as a control (3.5 mM two-fold serial; 20 uM final concentration) along with a 1x (0.3 uM) and 0x (no-enzyme) Pin1 enzyme control to normalize %Activity of identified inhibitors; 0x enzyme values corresponded to 100%Activity (full inhibition), while 1x Pin1 enzyme values were used to normalize 0%Activity (no inhibition). Concentration-response curves were fitted to the signals arising from the resulting fluorescence polarization. The concentration-effect curves were then classified based on curve quality (r2), response magnitude and degree of measured activity, and compounds were subsequently categorized based on their curve class. […] Keywords: Peptidyl prolyl isomerase, Pin1, fluorescence polarization, MLSMR, MLPCN, NIH Roadmap, qHTS, NCGC

Compound	Potency	activity, negative = inhibition
COc1ccccc1Nc1ccc2c(O)cc(S(=O)(=O)O)cc2c1	1.2 µM (active)	
CC(=O)Nc1ccc(Nc2c3c4c(cccc4n(C)c2=O)C(=O)c2ccccc2-3)cc1	3.38 µM (active)	
O=S(=O)(O)c1cc(O)c2cc(Nc3ccccc3)ccc2c1	10.7 µM (active)	
COc1ccc(S(=O)(=O)Nc2cc(Sc3ncn[nH]3)c(O)c3ccccc23)cc1		-0.212%
Cc1ccc2nc(-c3ccc(N=Nc4cc(S(=O)(=O)O)c5ccccc5c4O)cc3)sc2c1S(=O)(=O)O	3.01 µM (active)	
O=C1c2ccccc2C(=O)c2c(O)c(O)cc(O)c21	26.9 µM (active)	
CCCCCC(=O)Nc1cc(S(=O)(=O)O)cc2cc(S(=O)(=O)O)cc(O)c12	1.69 µM (active)	
COc1cccc2c1C(=O)c1c(O)c3c(c(O)c1C2=O)C[C@](O)(C(C)=O)C[C@H]3O[C@@H]1C[C@@H](N)[C@@H](O)[C@@H](C)O1		-19.5%
O=S(=O)(Nc1cc(Sc2ncn[nH]2)c(O)c2ccccc12)c1ccccc1		-0.289%
O=S(=O)(O)c1ccc(O)c2cc(Nc3ccccc3)ccc12	1.69 µM (active)	
